The structures appear in SMILES notation.

By inhibition is commonly meant the change of the read-out against control, counted positive when it falls.

Assay [1] concerns the target T1, Serine/threonine-protein kinase Nek9 (Homo sapiens) (UniProt Q8TD19).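 Further: each value is a mean percent inhibition of NEK9.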
T1 sequence (whole entry): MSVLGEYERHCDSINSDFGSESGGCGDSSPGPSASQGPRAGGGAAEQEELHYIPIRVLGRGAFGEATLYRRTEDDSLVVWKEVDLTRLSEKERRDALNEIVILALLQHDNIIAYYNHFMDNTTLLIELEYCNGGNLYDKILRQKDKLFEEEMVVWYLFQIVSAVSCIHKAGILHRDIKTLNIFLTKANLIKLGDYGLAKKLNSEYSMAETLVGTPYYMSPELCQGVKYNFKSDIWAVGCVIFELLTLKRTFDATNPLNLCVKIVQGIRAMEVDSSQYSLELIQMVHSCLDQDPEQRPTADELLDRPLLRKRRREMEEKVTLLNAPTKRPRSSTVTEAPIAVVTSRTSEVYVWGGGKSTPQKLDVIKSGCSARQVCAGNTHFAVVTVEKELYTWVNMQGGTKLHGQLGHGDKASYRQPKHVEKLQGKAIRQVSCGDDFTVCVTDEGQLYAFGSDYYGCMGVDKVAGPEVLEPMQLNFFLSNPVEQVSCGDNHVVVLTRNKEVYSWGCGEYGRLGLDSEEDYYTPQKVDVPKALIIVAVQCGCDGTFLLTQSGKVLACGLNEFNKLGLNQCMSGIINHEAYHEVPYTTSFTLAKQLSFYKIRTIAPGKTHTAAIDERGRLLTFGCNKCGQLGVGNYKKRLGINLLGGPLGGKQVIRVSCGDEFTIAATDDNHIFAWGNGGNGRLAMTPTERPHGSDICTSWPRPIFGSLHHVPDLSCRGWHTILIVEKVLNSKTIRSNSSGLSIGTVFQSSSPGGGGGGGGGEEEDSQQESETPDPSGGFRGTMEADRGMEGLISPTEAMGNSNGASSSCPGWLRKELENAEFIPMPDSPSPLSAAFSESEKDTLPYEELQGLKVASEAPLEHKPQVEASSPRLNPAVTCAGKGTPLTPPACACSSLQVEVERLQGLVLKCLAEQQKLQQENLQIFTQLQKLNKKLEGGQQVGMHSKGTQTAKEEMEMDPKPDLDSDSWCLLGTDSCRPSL
The following applies: at 1 µM.

The target of assay [2] is Serine/threonine-protein kinase PLK1 (Homo sapiens) (UniProt P53350). Conditions: at 0.1 µM.
Assay [3] has the same target. The following applies: at 1 µM.
For assay [4], the target named is T2, Dual specificity protein kinase TTK (Homo sapiens) (UniProt P33981).
T2 sequence (whole entry): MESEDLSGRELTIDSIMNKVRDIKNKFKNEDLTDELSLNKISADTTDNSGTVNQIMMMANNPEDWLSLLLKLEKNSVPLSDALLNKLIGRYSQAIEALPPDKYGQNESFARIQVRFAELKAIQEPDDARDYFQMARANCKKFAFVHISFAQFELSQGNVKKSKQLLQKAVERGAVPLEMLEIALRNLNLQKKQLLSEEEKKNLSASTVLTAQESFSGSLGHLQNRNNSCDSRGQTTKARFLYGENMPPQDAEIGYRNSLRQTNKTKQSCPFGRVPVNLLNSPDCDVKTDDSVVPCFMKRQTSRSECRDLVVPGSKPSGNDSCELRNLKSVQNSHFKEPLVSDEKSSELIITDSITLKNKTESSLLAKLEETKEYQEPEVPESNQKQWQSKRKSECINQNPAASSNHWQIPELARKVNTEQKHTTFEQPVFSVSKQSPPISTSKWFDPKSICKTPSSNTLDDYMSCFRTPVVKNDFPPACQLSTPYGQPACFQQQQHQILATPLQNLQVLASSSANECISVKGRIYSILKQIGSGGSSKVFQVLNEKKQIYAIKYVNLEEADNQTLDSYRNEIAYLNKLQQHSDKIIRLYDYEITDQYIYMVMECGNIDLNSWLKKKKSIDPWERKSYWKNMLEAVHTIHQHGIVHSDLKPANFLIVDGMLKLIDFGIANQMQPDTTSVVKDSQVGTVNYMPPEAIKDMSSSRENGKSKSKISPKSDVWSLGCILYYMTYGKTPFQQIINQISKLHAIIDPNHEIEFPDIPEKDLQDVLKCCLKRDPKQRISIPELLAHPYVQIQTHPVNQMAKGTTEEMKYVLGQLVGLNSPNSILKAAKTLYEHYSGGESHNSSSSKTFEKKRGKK
The following applies: at 0.1 µM.

For assay [5], the system named is T3, Receptor-type tyrosine-protein kinase FLT3 (Homo sapiens), P36888 [D835Y].
T3 sequence (whole entry): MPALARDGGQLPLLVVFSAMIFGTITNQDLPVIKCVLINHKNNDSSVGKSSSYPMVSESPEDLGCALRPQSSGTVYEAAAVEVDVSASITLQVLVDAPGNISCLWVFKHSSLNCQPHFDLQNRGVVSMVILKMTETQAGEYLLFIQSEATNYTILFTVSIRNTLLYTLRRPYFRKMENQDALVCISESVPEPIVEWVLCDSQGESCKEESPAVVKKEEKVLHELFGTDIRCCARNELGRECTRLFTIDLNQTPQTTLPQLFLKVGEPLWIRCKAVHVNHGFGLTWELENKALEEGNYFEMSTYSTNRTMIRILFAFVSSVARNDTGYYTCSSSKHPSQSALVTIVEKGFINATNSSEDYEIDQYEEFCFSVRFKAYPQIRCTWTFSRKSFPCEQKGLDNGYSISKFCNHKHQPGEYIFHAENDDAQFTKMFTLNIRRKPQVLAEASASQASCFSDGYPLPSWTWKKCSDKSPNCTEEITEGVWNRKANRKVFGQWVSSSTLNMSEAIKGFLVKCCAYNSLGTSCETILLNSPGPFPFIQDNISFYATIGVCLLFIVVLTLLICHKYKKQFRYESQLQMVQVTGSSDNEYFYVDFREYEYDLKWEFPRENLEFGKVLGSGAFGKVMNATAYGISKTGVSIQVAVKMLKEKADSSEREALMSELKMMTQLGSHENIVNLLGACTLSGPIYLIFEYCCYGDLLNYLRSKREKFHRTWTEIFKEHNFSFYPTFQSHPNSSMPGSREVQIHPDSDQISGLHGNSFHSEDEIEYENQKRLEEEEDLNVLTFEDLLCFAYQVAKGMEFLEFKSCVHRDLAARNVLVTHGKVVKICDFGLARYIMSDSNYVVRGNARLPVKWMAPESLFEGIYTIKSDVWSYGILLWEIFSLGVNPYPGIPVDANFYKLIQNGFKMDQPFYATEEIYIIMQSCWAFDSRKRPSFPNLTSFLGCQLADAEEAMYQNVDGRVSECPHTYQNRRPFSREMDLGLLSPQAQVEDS
The following applies: at 1 µM.

The target of assay [6] is Vascular endothelial growth factor receptor 3 (Homo sapiens) (UniProt P35916). The following applies: at 0.1 µM.
The target is the same in assay [7]. The following applies: at 1 µM.
In assay [8] the target is Macrophage colony-stimulating factor 1 receptor (Homo sapiens) (UniProt P07333). Conditions: at 0.1 µM.
For assay [9] the target is unchanged. Conditions: at 1 µM.
The target of assay [10] is Tyrosine-protein kinase Fyn (Homo sapiens) (UniProt P06241). The following applies: at 0.1 µM.
For assay [11] the target is unchanged. The following applies: at 1 µM.
The target of assay [12] is Tyrosine-protein kinase HCK (Homo sapiens) (UniProt P08631). Conditions: at 0.1 µM.
Assay [13] shares this target. Conditions: at 1 µM.
The target in assay [14] is Insulin-like growth factor 1 receptor (Homo sapiens) (UniProt P08069). The following applies: at 0.1 µM.
For assay [15] the target is unchanged. Conditions: at 1 µM.
For assay [16], the target named is Insulin receptor (Homo sapiens) (UniProt P06213). Conditions: at 0.1 µM.
Assay [17] shares this target. The following applies: at 1 µM.
Assay [18] deals with Insulin receptor-related protein (Homo sapiens) (UniProt P14616). The following applies: at 0.1 µM.
Assay [19] shares this target. Conditions: at 1 µM.
Assay [20] deals with T4, Tyrosine-protein kinase ITK/TSK (Homo sapiens) (UniProt Q08881).
T4 sequence (whole entry): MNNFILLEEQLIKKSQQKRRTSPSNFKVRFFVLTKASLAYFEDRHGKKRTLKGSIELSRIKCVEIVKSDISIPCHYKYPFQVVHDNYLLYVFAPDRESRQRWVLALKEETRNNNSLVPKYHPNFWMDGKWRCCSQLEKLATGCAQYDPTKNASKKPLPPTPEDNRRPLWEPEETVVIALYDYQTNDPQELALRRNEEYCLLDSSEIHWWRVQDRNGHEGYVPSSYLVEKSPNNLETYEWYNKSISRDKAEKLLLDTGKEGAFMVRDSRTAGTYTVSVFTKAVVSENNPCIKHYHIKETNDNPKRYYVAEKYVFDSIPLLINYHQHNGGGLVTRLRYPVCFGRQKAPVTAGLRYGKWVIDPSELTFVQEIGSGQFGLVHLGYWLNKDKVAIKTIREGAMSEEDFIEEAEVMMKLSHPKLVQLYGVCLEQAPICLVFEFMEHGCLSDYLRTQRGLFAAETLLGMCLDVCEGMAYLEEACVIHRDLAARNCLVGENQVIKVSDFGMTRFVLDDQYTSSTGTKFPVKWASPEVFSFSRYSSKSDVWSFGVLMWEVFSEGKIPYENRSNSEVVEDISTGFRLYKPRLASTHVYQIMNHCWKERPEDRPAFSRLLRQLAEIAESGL
Conditions: at 0.1 µM.

Chain of Tyrosine-protein kinase Fyn (Homo sapiens) (P06241 2-537 limits assumed): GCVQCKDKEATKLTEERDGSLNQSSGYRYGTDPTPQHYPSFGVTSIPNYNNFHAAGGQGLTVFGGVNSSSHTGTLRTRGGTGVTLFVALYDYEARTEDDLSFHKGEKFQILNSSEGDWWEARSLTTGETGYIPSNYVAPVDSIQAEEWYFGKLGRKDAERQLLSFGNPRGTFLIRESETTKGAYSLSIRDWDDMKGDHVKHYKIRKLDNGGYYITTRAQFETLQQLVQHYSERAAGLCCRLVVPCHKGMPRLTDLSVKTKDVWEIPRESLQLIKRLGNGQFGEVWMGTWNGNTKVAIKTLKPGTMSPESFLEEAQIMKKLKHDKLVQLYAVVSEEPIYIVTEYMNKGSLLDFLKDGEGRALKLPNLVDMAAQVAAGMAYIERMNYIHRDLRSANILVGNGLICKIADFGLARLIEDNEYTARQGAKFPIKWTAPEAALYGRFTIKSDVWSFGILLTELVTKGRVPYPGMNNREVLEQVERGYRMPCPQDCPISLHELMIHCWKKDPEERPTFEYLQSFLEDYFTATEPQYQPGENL
Chain of Vascular endothelial growth factor receptor 3 (Homo sapiens) (P35916 whole entry): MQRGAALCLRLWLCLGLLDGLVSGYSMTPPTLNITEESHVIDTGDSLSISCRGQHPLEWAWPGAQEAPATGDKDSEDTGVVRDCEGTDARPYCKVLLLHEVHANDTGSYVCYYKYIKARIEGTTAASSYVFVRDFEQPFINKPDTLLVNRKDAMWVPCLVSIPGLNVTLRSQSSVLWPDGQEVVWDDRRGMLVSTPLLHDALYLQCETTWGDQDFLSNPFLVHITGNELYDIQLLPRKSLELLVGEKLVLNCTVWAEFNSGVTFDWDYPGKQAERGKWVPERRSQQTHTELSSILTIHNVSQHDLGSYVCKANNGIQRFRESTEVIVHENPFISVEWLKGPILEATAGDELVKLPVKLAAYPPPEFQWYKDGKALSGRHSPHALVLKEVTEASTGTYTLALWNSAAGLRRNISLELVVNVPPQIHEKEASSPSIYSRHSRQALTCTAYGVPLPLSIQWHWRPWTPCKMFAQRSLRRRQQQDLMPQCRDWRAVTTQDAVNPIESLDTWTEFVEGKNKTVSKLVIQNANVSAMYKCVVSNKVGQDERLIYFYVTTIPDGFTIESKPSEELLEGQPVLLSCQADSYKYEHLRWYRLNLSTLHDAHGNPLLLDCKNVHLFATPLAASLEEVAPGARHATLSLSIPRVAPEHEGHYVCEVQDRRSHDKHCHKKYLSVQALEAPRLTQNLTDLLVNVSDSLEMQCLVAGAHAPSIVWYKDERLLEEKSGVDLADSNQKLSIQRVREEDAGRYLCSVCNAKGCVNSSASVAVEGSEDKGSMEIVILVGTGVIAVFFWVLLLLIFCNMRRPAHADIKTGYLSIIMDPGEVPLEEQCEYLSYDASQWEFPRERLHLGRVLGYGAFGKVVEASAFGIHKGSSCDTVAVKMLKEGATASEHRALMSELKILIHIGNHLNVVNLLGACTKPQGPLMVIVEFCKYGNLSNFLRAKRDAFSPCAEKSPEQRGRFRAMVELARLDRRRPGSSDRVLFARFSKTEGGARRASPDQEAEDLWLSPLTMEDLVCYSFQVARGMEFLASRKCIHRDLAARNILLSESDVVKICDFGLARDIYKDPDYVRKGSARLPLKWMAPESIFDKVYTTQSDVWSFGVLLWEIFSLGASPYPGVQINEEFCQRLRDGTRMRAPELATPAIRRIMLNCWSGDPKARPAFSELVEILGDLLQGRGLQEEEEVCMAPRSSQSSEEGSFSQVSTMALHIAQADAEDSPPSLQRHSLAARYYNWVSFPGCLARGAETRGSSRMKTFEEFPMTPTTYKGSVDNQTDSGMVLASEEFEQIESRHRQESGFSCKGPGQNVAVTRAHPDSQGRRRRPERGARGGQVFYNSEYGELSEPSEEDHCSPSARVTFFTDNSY
Chain of Insulin receptor-related protein (Homo sapiens) (P14616 27-742 limits assumed): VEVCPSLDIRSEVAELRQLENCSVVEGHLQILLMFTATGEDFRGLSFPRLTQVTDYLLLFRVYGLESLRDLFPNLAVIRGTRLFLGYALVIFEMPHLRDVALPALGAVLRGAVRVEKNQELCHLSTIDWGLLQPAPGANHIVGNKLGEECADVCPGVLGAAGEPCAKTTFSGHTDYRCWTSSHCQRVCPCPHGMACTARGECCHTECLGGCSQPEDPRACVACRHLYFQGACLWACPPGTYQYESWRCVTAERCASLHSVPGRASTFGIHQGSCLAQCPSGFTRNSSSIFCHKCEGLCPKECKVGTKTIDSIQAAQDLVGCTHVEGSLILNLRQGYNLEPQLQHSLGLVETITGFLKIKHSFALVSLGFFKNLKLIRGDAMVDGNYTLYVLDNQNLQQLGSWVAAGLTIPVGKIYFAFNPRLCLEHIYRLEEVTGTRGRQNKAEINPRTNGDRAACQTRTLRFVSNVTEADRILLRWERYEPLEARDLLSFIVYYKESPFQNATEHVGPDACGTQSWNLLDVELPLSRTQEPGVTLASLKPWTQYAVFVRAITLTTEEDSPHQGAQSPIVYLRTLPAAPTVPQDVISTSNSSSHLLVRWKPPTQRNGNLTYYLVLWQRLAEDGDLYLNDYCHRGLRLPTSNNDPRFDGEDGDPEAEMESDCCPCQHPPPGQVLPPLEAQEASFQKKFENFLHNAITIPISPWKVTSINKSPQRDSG
Chain of Insulin receptor-related protein (Homo sapiens) (P14616 747-1297 limits assumed): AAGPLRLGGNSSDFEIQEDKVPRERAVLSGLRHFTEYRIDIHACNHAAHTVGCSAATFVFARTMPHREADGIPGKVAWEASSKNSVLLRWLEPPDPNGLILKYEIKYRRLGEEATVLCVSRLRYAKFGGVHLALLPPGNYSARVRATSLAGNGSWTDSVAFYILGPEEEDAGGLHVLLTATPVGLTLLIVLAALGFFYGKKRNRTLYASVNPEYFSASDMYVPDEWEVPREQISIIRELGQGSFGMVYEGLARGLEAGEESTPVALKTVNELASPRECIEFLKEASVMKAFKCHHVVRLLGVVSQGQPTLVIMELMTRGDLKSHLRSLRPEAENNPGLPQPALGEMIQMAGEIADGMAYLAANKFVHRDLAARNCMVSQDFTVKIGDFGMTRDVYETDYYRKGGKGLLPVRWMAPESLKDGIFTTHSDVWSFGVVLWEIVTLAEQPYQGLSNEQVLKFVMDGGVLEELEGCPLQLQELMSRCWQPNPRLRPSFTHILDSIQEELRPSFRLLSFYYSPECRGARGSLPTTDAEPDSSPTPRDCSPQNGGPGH
Chain of Macrophage colony-stimulating factor 1 receptor (Homo sapiens) (P07333 whole entry): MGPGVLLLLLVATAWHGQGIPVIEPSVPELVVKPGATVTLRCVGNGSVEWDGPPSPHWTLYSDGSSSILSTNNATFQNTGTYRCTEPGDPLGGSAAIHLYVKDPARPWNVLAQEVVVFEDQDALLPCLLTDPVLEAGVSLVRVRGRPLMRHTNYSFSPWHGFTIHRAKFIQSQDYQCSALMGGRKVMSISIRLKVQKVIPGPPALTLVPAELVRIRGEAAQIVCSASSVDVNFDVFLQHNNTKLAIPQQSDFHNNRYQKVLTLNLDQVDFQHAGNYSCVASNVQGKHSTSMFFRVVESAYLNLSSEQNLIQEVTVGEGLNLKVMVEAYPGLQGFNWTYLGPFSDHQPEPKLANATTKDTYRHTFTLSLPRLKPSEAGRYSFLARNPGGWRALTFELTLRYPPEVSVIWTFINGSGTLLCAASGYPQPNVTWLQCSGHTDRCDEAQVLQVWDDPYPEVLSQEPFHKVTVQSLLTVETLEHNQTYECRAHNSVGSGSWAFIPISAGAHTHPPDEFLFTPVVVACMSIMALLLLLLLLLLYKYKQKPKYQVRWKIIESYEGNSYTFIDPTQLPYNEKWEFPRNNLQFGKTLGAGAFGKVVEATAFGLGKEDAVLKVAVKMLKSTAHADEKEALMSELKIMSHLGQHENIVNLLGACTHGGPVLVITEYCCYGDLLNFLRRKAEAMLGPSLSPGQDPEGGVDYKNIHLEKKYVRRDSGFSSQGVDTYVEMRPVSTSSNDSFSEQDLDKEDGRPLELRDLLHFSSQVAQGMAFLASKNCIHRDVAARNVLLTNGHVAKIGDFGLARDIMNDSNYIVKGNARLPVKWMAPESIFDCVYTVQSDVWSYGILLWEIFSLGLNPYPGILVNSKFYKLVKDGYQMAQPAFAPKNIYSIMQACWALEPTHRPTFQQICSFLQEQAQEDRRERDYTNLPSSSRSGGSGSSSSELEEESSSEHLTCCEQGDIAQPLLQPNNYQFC
Chain of Tyrosine-protein kinase HCK (Homo sapiens) (P08631 2-526 limits assumed): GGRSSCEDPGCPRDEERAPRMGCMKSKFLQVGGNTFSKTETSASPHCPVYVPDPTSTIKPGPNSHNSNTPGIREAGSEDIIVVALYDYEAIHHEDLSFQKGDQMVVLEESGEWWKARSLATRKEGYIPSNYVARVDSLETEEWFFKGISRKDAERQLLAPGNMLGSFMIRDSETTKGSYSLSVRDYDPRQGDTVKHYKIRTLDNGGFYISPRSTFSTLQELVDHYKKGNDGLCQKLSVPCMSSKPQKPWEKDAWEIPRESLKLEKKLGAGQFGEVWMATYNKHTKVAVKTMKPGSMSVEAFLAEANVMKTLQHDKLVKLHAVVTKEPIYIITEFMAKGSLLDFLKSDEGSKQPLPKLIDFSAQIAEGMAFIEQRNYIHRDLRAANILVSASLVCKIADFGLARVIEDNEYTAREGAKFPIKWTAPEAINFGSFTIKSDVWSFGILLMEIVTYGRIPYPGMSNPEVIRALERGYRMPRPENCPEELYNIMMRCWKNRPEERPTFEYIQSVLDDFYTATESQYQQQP

In the case of `COc1ccc(C2=C(N3CCc4ccccc43)C(=O)NC2=O)cc1`, the inhibition in assay [1] was determined as 7.64%; in [2], 4.84%; in assay [3], 4.9%; in assay [4], 9.59%; in assay [5], 3.5%; in [6], 1.33%. Further, the inhibition worked out at 3.21% in [7]; 2.49% in assay [8]; 4.23% in assay [9]; 2.77% in assay [10]; 4.68% in assay [11]; 8.17% in [12]. Moreover, the inhibition in [13] worked out at 9.54%; in assay [14], 4.43%; in [15], 6.19%; in [16] it was 4.83%; in assay [17], 8.59%; in assay [18], 2.42%. For the same compound, the inhibition in [19] amounted to 1.91%; in [20], 1.76%.
Take `CNC(=O)c1cncc(/C=C/c2c(C)cccc2C)c1`: the inhibition was 2.51% in assay [1]; 1.18% in [2]; 0.2% in assay [3]; 1.49% in assay [4]; 5.46% in assay [5]; -8.92% in [7]. Also, the inhibition in [8] was 12%; in [9], 44.4%; in assay [10] it was 0.61%; in assay [11] it was 29.6%; in assay [12], 17.2%; in assay [13], 58.9%. Besides, the inhibition in assay [14] was -3.76%; in assay [15], -5.13%; in [16] it was 0.95%; in assay [17] it was 4.95%; in assay [18], 2.26%; in assay [19], 1.08%. The inhibition in [20] is -3.14%.
With `CCS(=O)(=O)c1ccc(OC)c(Nc2ncc(-c3cccc(-c4ccccc4F)c3)o2)c1`, the inhibition in [1] is -0.99%; in assay [2], 20.4%; in [4] it was 0.9%; in assay [5], 45%; in assay [6], 41%; in assay [7] it was 82.8%. Also, the inhibition in assay [8] is 4.55%; in [9], 27.2%; in assay [10], 47.1%; in [11], 85.6%; in assay [12] it was 16.9%; in assay [13], 64.4%. Further, the inhibition in assay [14] is 2.3%; in [15] it was 3.39%; in assay [16] it was 2.01%; in assay [17], 1.9%; in [18], -1.45%; in assay [19], -0.35%. Moreover, the inhibition in [20] came to 0.42%.

The record behind these values is ChEMBL document CHEMBL1961873, “Compounds: GSK PKIS; Assays: Nanosyn kinase panel” (2012).
